Screens: PubChem BioAssay, several laboratories
PABP FP inh: PABP-poly(A) binding inhibition. P11940. PABP-poly(A) RNA binding, fluorescence polarization. inhibition, % at 35 µM. actives 1% (n = 290,000). AID 2014;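 also: calls also rest on retests at 20 µM and on dose response follow-up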
SUMO HTRF inh: inhibitors of human SUMOylation (UBC9). HTRF SUMOylation assay, SAE1/SAE2 + UBC9, in vitro. inhibition, % at 35 µM. actives 0.36% (n = 290,000); in the data active = inhibition above about 50%, passing the limit was not always enough; inconclusive = no clear call, values can overlap the other calls
Target sequence (P63279 whole entry, looked up): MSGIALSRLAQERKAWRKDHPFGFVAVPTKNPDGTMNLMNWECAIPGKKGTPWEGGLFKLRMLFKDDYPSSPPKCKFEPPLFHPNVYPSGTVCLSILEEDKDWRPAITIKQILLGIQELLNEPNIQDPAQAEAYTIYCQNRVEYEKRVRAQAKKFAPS
PABP1 MLLE inh: blocks PAM2 peptide binding to the PABP1 MLLE domain. P11940. GST-MLLE / FITC-PAM2 fluorescence polarization. inhibition, % at 20 µM. actives 0.36% (n = 360,000). AID 588489; in the data active = inhibition above about 35%, passing the limit was not always enough
eIF4H inh: inhibitors of RNA binding by human eIF4H. AID 2012. Q15056. inhibition, % at 35 µM. eIF4H fluorescence polarization binding assay. actives 0.94% (n = 290,000);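 also: calls also rest on retests at 20 µM and on dose response follow-up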
Efflux pump mplx: inhibitors of Candida antifungal efflux pumps expressed in yeast. S. cerevisiae Candida pump triplex, Nile Red efflux. inhibition, % at 10 µM. actives 0.44% (n = 330,000);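 active = plate passing quality check with inhibition over a set limit, or well fluorescence over plate mean plus 4 SD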;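 also: Nile Red retained in pooled yeast measured as flow cytometry median fluorescence; higher means more Nile Red kept so more efflux inhibition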
ALR inh: blocks human ALR sulfhydryl oxidase activity | actives 3.8% (n = 290,000) | purified ALR, DTT oxidation, H2O2 HRP-luminol luminescence | P55789 | inhibition, % (concentration not given with the values);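 active = mean replicate inhibition above about 79%, with every replicate also reaching it, limit read from the data; inconclusive = only one of the two criteria met; inactive = mean below limit and not every replicate reaching it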
Target sequence (P55789 whole entry, looked up): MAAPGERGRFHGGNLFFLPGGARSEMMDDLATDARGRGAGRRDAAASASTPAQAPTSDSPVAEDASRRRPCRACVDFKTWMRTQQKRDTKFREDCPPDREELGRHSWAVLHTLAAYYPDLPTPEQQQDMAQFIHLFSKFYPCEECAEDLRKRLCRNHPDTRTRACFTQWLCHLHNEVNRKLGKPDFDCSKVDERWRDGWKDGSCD
Large screens that a line does not name were inactive. The list is not random: actives were taken first. Their share in the collection is about 4.7%. Unless noted, no rule for the calls is given here.

O=C(NCc1ccco1)Nc1ccc2snnc2c1	SUMO HTRF inh 69
CCCCC[C@H](O)/C=C/[C@H]1C=CC(=O)[C@@H]1C/C=C\CCCC(=O)O	PABP FP inh active (no result: PABP1 MLLE inh, Efflux pump mplx, ALR inh)
CCC(C)c1c(O)nc(SCC(=O)c2ccccc2)[nH]c1=O (stereo unspecified)	ALR inh 99
CCOC(=O)N1CCC(NC(=O)c2cc(-c3ccc(F)cc3)[nH]c2C)CC1	ALR inh 98
Oc1ccc(-c2nc3cnccn3c2Nc2ccc3c(c2)OCCO3)cc1	ALR inh 98.9
NC(=S)N/N=C/c1c(O)ccc2ccccc12	PABP1 MLLE inh 47
COc1ccc(C(=O)COc2ccc(C(C)=O)cc2OC)cc1OC	none (no result: PABP FP inh, SUMO HTRF inh, eIF4H inh, Efflux pump mplx, ALR inh)
COc1ccc(N2CCC(CNC(=O)Nc3ccc(C)c(C)c3)C2)cc1 (stereo unspecified)	none
O=C(N/N=C\C=C\c1ccc([N+](=O)[O-])o1)c1cccs1	PABP FP inh 52.7, SUMO HTRF inh 50.8, eIF4H inh 99.7
O=c1cc(-c2ccccc2)oc2cc(O)c(O)c(O)c12	none (no result: PABP FP inh, SUMO HTRF inh, eIF4H inh, ALR inh)
Cc1nc(C)c(/C(O)=C\c2nc3ccc([N+](=O)[O-])cc3oc2=O)o1	ALR inh 99
Cc1cc(C)c2cc(CN(Cc3ccco3)C(=S)NCC3CCCO3)c(=O)[nH]c2c1 (stereo unspecified)	ALR inh 96.2
C=CCc1cc(/C=C2/NC(=O)N(CC(=O)OC)C2=O)cc(OC)c1O	ALR inh 98
CC(C)n1cc(CN2CCC(C(=O)Nc3ccc(Oc4ccccc4F)cc3)CC2)cn1	none
CCN(CC)c1ccc(NC(=O)c2cnn(CC)c2)cc1	ALR inh 99.5
CC(C)(C)OC(=O)NCCCCCNC(=O)c1[nH]cnc1C(=O)Nc1cc(Br)ccc1F	none (no result: PABP FP inh, SUMO HTRF inh, eIF4H inh, Efflux pump mplx, ALR inh)
CC(=O)c1ccccc1NC(=O)COC(=O)/C=C/c1cccs1	none (no result: PABP FP inh, SUMO HTRF inh, eIF4H inh)
Cc1cc(C=O)c(C)n1-c1ccc(N2CCCC2)c([N+](=O)[O-])c1	none
CC(=O)Nc1ccc(S[C@@H](CCN2CC[C@H](C(C)(C)C)CCC2=O)c2ccccc2)cc1	ALR inh 97 (no result: PABP FP inh, SUMO HTRF inh, eIF4H inh)
O=C(Nc1cccs1)Nc1c(F)c(F)cc(F)c1F	PABP FP inh 2.5, eIF4H inh 69
CCCCCC(=O)Nc1ccc(-c2csc(N)n2)cc1	ALR inh 99
CN(C)CCCn1c(SCC(=O)Nc2nccs2)nnc1-c1ccncc1	none
O=C(O)CCc1ccc(-c2cccs2)n1CCC(=O)O	PABP FP inh 72, eIF4H inh 49
CN(C)CCn1c2c(c(SCC(=O)Nc3cccc4ccccc34)nc1=O)CCC2	none (no result: PABP FP inh, SUMO HTRF inh, eIF4H inh)
CN(C)c1ccc(N=Nc2cccc(F)c2)cc1	none (no result: ALR inh)
CCOc1ccc(Nc2ccnc3cc(Cl)ccc23)cc1	none
COc1ccc(Nc2nccc(-c3cccc(N)c3)n2)cc1	ALR inh 99
O=C(Nc1cccc(-c2cn3ccsc3n2)c1)c1ccccc1	ALR inh 91
O=c1cc(-c2ccc(O)cc2)oc2c1ccc1ccccc12	none (no result: PABP FP inh, SUMO HTRF inh, eIF4H inh)
CCN(CC)c1ccc(CN2CCCCCC2)cc1	ALR inh 98
COc1ccc(-c2cc(C(=O)N/N=C(\C)c3cccnc3)c3ccccc3n2)c(OC)c1	none
O=C(O)c1cccc(S(=O)(=O)NCC2COc3ccccc3O2)c1 (stereo unspecified)	none (no result: PABP FP inh, SUMO HTRF inh, eIF4H inh, ALR inh)
C/C(Cl)=C/Cn1c(NCCN(C)C)nc2c1c(=O)n(C)c(=O)n2C	none
COC(=O)c1ccc2c(=O)n(CCN3CCOCC3)c(SCC(=O)Nc3ccc(C)cc3)nc2c1	ALR inh 99
Cc1ccc(C(=O)OC(C(=O)O)C(OC(=O)c2ccc(C)cc2)C(=O)O)cc1 (stereo unspecified)	none (no result: PABP FP inh, SUMO HTRF inh, eIF4H inh)
CC1CC1C(=O)N1CCN(S(=O)(=O)c2cc(C(F)(F)F)cc(C(F)(F)F)c2)CC1 (stereo unspecified)	none (no result: PABP FP inh, SUMO HTRF inh, eIF4H inh)
Brc1ccc(Nc2nc3ccccc3n3nnnc23)cc1	PABP FP inh 87.0, eIF4H inh 79.1 (no result: PABP1 MLLE inh)
C=CCn1c(SCC(=O)N(C)C)nc2sc3c(c2c1=O)CCC3	none
CCOC(=O)c1sc(N=NC2=C(O)CC(C)(C)CC2=O)c(C(=O)OCC)c1C	eIF4H inh 60
Cc1cc(C)nc(NS(=O)(=O)c2ccc(NC(=O)CSc3nc4ccccc4[nH]3)cc2)n1	none
CCOC(=O)c1c(C)c(C(=O)N2CCN(C(=O)c3ccco3)CC2)c(C)n1C	none
Nc1ncc2c(n1)-c1ccccc1CC2	none
CC(C)(C)C(=O)/C=C/Nc1ccccc1O	ALR inh 98.9
COc1cc(/C=N/Nc2ccccc2)ccc1OC(=O)c1cccs1	none (no result: PABP1 MLLE inh)
O=S(=O)(O)c1cc(O)c2c(O)c(N=Nc3cc(Cl)ccc3O)c(S(=O)(=O)O)cc2c1	PABP FP inh 75, eIF4H inh 80
O=C(CCC(=O)N1CCN(c2cccc(Cl)c2)CC1)N1CCN(c2ccccc2)CC1	ALR inh 98.5
O=[N+]([O-])c1cnn(-c2nc(-c3ccccc3)cc(C(F)(F)F)n2)c1	none
CCOC(=O)c1c(CSCc2ccccc2)oc2ccc(O)c(CN(C)C)c12	none
COCCN(C(=O)Nc1ccc(OC)cc1)c1nc2ccccc2s1	none
COc1ccc(C(C)(NC(C)=O)c2nc(-c3cccc4cccnc34)cs2)cc1 (stereo unspecified)	none (no result: PABP FP inh, SUMO HTRF inh, eIF4H inh, Efflux pump mplx, ALR inh)
CCn1cc(C(=O)NC(=S)Nc2ccccc2[N+](=O)[O-])cn1	ALR inh 98.8
O=C(O)c1ccc(CN2C[C@@H](CO)O[C@@H](n3cnc4c(NCc5ccco5)ncnc43)C2)cc1	none (no result: PABP FP inh, SUMO HTRF inh, eIF4H inh, Efflux pump mplx, ALR inh)
CCOc1ccc(NC(=O)CCN2C(=O)c3cccc([N+](=O)[O-])c3C2=O)cc1	none
COc1cc2c(CCNC(C)=O)c[nH]c2cc1Cl	none (no result: PABP FP inh, SUMO HTRF inh, eIF4H inh)
O=C(CN1CCN(c2ccc(F)cc2)CC1)Nc1cccnc1Cl	none
Cc1cc(C)nc(Nc2ccc(O)cc2)n1	ALR inh 99.7
CC(=O)Nc1cccc(NC(=O)CSc2ncc(-c3ccccc3)[nH]2)c1	ALR inh 99
CCC/C(O)=C1\C(=O)CC(C)(C)CC1=NCCO	none
Cc1ccc(N/N=C(\C#N)C(=O)c2ccsc2)cc1	none
CC1(C)Nc2ccccc2N(CC(=O)N2CCCCC2)C1=O	ALR inh 98
CC1CCN(S(=O)(=O)c2cccc3cccnc23)CC1	none
COc1ccccc1N1CCN(S(=O)(=O)c2cccc(F)c2)CC1	ALR inh 97
CC1(C)Nc2ccccc2N(Cc2ccc([N+](=O)[O-])cc2)C1=O	ALR inh 96
Nc1nnc(CC(=O)N/N=C/c2ccc(-c3ccc(F)cc3)o2)s1	none
